SMILES strings stand for the structures. The source made the active and inactive calls. Where a call stands in place of a potency, no number is given. Calls follow the shape of the full dose curve.

The values below come from PubChem BioAssay (Tox21).
Potency is read from the fitted curve at half-maximal effect.

Sequence of Gonadotropin-releasing hormone receptor (Homo sapiens) (P30968 whole entry, looked up): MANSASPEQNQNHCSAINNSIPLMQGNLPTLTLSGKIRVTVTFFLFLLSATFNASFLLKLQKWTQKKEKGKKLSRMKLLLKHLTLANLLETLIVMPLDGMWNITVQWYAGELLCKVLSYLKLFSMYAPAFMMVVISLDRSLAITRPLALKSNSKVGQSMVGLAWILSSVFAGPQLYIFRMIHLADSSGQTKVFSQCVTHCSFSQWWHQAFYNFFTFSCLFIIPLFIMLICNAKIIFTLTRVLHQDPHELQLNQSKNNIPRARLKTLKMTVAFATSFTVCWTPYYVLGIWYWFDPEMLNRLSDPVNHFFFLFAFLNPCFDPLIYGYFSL

This experiment concerns the target Gonadotropin-releasing hormone receptor (Homo sapiens) (UniProt P30968). Nature of the experiment: Human gonadotropin-releasing hormone receptor (GnRHR) small molecule agonists, calcium flux assay in GnRHR-HEK293 cells (AID 1920063). Also: nearly all actives have a fitted effect of over 35% in size. To be noted: calcium flux fluorescence, agonist mode; series mostly up to 57.6 µM. An excerpt: National Center for Advancing Translational Sciences [NCATS]
Division of Preclinical Innovation [DPI]
U.S. Environmental Protection Agency [EPA]
National Institutes of Environmental Health Sciences [NIEHS]
National Toxicology Program [NTP]
U.S. Food and Drug Administration [FDA]
Gonadotropin-releasing hormone receptor (GnRHR) is a G-protein-coupled receptor (GPCR) and acts (through phospholipase C) to increase intracellular inositol trisphosphate and then release intracellular calcium stores. Cell-based GnRHR-Hek293 calcium influx assay is using HEK293 cells that have been genetically engineered to express the human GnRHR, which activity can be measured by calcium signaling. A compound/drug can activate (agonist) GnRHR that can be monitored by levels of intracellular calcium.
GnRHR-HEK293 cells developed by Codex Corp contain human GnRHR reporter gene, which was stably integrated into HEK 293 cells. The compound activation can be detected by fluorescence intensity via calcium flux assay. This cell line has been used to screen the Tox21 10K compound library to identify GnRHR agonists.
GnRHR-Hek293 cells were dispensed at 1500cells/4uL/well in 1536-well black wall/clear bottom plates using a multidrop dispenser. After the assay plates were incubated at a 37 C/5% CO2 incubator for 18 hours, 4 uL of Calcium Dye Solution was added to each well. The plates were incubated at 37 C for 1 hour. For agonist mode, 23 nL of compounds dissolved in DMSO, positive controls or DMSO only was transferred to the assay plate by a pin tool station. The fluorescence intensity in the plates was measured using FDSS 7000EX kinetic plate reader with a filter set of Ex/Em=480/540 for 3 min at 1 sec intervals. Each test compound was measured at 15 concentrations and in triplicates.
On to `OCCCO`, for which the Potency entry is “inactive”.
Consider `CCCCCCCCCCCC(C)=O`, for which the Potency entry is “inactive”.
With `C=CC(C)(C)O`, the Potency entry was “inactive”.
For `Cc1c(Cn2ccnc2)c2ccccc2n1CCC(=O)O` the value was “inactive”; for `CC(C)(C)c1cc(CCC(=O)NCCCCCCNC(=O)CCc2cc(C(C)(C)C)c(O)c(C(C)(C)C)c2)cc(C(C)(C)C)c1O`, “inactive”.
The result for `CCCC(=O)OCOC(=O)C1=C(C)NC(C)=C(C(=O)OC)C1c1cccc(Cl)c1Cl` (stereo not given) reads “inactive”; that for `C=COCC1CCC(CO)CC1` (stereo not given), “inactive”.
The result for `CCOC(=O)C(Br)c1ccccc1` (stereo not given) reads “inactive”; that for `C=CC/C=C/C`, “inactive”; that for `Cc1c(C)c([N+](=O)[O-])c(C(C)(C)C)c([N+](=O)[O-])c1C`, “inactive”.
As for `CC(C)(C(=O)c1cccnc1)c1cccnc1`, the Potency entry is “inactive”.
For `Clc1ccc2c(c1)CCc1cccnc1C2=C1CCNCC1` the value was “inactive”; for `CCC(C)c1nccnc1OC` (stereo not given), “inactive”.
In the case of `CN1CCN(C2=Nc3ccccc3Oc3ccc(Cl)cc32)CC1`, the Potency result is “inactive”.
As to `COc1ccc(C(=O)Nc2nc3ccccc3c(NCc3ccccc3)c2C#N)cc1`, the Potency entry was “inactive”.
On to `N#Cc1c(F)cccc1F`, for which the Potency entry is “inactive”.
`CC(=O)Oc1cc(C(C)C)c(OCCN(C)C)cc1C`: the Potency entry was “inactive”.
The result for `COC(=O)c1ccc(I)cc1S(=O)(=O)NC(=O)Nc1nc(C)nc(OC)n1` reads “inactive”.
The result for `CC(C)(O)c1coc(S(=O)(=O)NC(=O)Nc2c3c(cc4c2CCC4)CCC3)c1` reads “inactive”; that for `Cc1c(Cl)cccc1Nc1ccccc1C(=O)O`, “inactive”; that for `CCC(C)(CCCC(C)C)OC(C)=O` (stereo not given), “inactive”.
As to `CS(=O)(=O)c1ccc(-c2cn3ccccc3n2)cc1`, the Potency result was “inactive”.
As for `CC(C)Nc1nc(N)nc(Cl)n1`, the Potency entry is “inactive”.
The result for `OC1CCC(C2CCCCC2)CC1` (stereo not given) reads “inactive”; that for `C[C@]12C=CC(=O)C=C1[C@@H](F)C[C@@H]1[C@@H]2[C@@H](O)C[C@@]2(C)[C@H]1CC[C@]2(O)C(=O)CO`, “inactive”; that for `C/C=C/C(=O)Oc1c(CCCCCC(C)C)cc([N+](=O)[O-])cc1[N+](=O)[O-]`, 38.9 µM (active).
Turning to `CCOc1nc2cccc(C(=O)O)c2n1Cc1ccc(-c2ccccc2-c2nn[nH]n2)cc1`, the Potency result is “inactive”.
The result for `COC(=O)CCCCCCCCC(=O)OC` reads “inactive”.
As for `O=c1cc(-c2ccccc2)oc2ccc3ccccc3c12`, the Potency entry was “inactive”.
For the molecule `CN1Cc2cc(C(=O)N3CCC(C4CCNCC4)CC3)ccc2NC(CC(=O)O)C1=O` (stereo not given), the Potency entry was “inactive”.
The result for `Cc1cccc(C)c1NC(=O)CN1CCCC1` reads “inactive”.
Take `O=C(O)c1ccc2cc(O)ccc2c1`: the Potency entry is “inactive”.
For `C=CC(=O)O` the value was “inactive”; for `Cc1oc(=O)oc1COC(=O)[C@@H]1N2C(=O)[C@@H](NC(=O)[C@H](N)c3ccccc3)[C@H]2SC1(C)C`, “inactive”.
Regarding `Cc1cc(C(C)(C)C)c(O)c(C)c1CC1=NCCN1`, the Potency entry was “inactive”.
Regarding `CNCCc1ccccn1`, the Potency entry was “inactive”.
The result for `OC1(c2ccccc2)CCNCC1` reads “inactive”; that for `CCCCCCCC1CCCC1=O` (stereo not given), “inactive”.
As to `O=C(Nc1ccccc1)c1cc([N+](=O)[O-])ccc1Cl`, the Potency result was “inactive”.
With `COc1ccccc1Oc1c(NS(=O)(=O)c2ccc(C(C)(C)C)cc2)nc(-c2ncccn2)nc1OCCO`, the Potency entry was “inactive”.
